Screening data (PubChem BioAssay)
HIV TAR-Tat: HIV-1 TAR-Tat binding disruption. HIV-1 TAR RNA, Tat peptide displacement FRET; hits give high values. z-score (test concentration not listed). 100,000 compounds, 0.6% hits. AID 1259389; active means z-score of 3 or more in at least 2 runs
CDC25B CDK2 inh: human CDC25B-CDK2/CyclinA binding inhibition. P30305+P24941. HTRF CDC25B-CDK2/CyclinA binding, anti-His/anti-Flag; hits give high values. z-score (concentration not given with the values). 94,000 compounds, 0.72% hits. AID 1259370; in the data active means z-score above about 3.2
A number is an active result; . = inactive; / = not tested or not shown. Sampled rows, rich in hits. Any-hit rate of the full collection: about 0.86%.

SMILES	HIV TAR-Tat	CDC25B CDK2 inh
CCOc1ccc(CN(CCc2ccc3c(c2)OCO3)Cc2cccnc2)cc1	.	16
Fc1ccc(-c2cn3c(n2)Cc2ccccc2C3)cc1	/	18
Cc1c(C(=O)N2CCCC2)oc2c1-c1nn(CC(=O)NC(C)c3ccc4c(c3)OCCO4)cc1CC2 (configuration not stated)	.	/
CCOC(=O)C1CCCN(c2cc(NCCO)c3c4c(onc24)-c2ccccc2C3=O)C1 (configuration not stated)	8.83	.
Nc1cc(S(=O)(=O)O)c(N)c2c1C(=O)c1ccccc1C2=O	/	.
COC(=O)c1ccc2c(c1)C1C=CCC1C(c1cccc3ccccc13)N2 (configuration not stated)	.	.
COc1cc2nc(Nc3ccc(C)c(Cl)c3)nc(N)c2cc1OC	.	.
Cc1cc(-c2ccc(C)c(S(=O)(=O)Nc3ccc4c(c3)OCO4)c2)on1	.	/
CC(=O)c1ccccc1OC(=O)c1cc(C(F)(F)F)cc(C(F)(F)F)c1	/	.
O=C(O)c1c2c(nc3ccccc13)CCCC2	/	.
c1ccc(NC2=Nc3scc[n+]3[B-](c3ccccc3)(c3ccccc3)S2)cc1	/	.
COc1ccc(N2CSC3=C(C#N)C(c4cccc(OC)c4OC)CC(=O)N3C2)cc1 (configuration not stated)	.	4
CN1CCN(c2cc(N3CCCCC3)c3c4c(onc24)-c2ccccc2C3=O)CC1	.	5.56
CCn1nc(-c2ccccn2)nc2c(=O)n(C)c(=O)nc1-2	.	.
COc1cc(C2Nc3cccc4cccc(c34)N2)ccc1O	7.27	.
O=C(O)c1ccccc1Nc1cccc2c1C(=O)c1cccc(Nc3ccccc3C(=O)O)c1C2=O	19.1	/
Cc1ccc(N2CSC3=C(C#N)C(c4ccccc4)CC(=O)N3C2)cc1Cl (configuration not stated)	.	5.6
Cc1cc(C)nc(SCCS(=O)(=O)Cc2ccc(Cl)cc2)n1	/	.
COc1ccc([C@@H]2CC(=O)c3c(O)cc(O)cc3O2)cc1O	.	/
CCCc1nn2c(=O)cc(COc3cc(C)ccc3C)nc2s1	.	.
O=C(CCS(=O)(=O)c1cc2c3c(c1)CCN3C(=O)CC2)Nc1ccccc1	.	/
O=C(Nc1cccc2cccnc12)c1ccco1	.	5.6
Cc1c(C(=O)O)sc2ncnc(N3CCN(c4ccccc4)CC3)c12	28.7	/
CCOC(=O)c1sc(NC(=O)C(CC)Sc2nnc3c4ccccc4n(CC)c3n2)nc1C (configuration not stated)	.	.
COc1cc(-c2oc3cc(O)cc(O)c3c(=O)c2O)ccc1O	.	/
SMILES	HIV TAR-Tat	CDC25B CDK2 inh
Cc1csc(NC(=O)CSc2nnc(-c3cc4ccccc4o3)n2-c2ccccc2)n1	.	/
CC1CC(C)CN(C(=O)CSC2=Nc3ccccc3C3=NC(Cc4c[nH]c5ccccc45)C(=O)N23)C1 (configuration not stated)	5.37	/
COc1cccc2c1NC(c1cccc3ccccc13)C1CC=CC21 (configuration not stated)	6.36	.
C(=C\c1nc2ccccc2n1CCOc1ccccc1)/c1ccco1	.	.
OCCNCc1cccc(Oc2nnnn2-c2ccccc2)c1	.	/
CCCN1CCN(C(=O)C2Cc3ccccc3N2C(=O)CC)CC1 (configuration not stated)	.	/
CCOC(=O)c1ccc(NC(=S)NC(NC(=O)c2ccccc2Br)C(Cl)(Cl)Cl)cc1 (configuration not stated)	/	.
O=C(Nc1ccc(F)cc1)C1CCCN(S(=O)(=O)c2ccc3[nH]c(=O)oc3c2)C1 (configuration not stated)	.	/
CC1CC(C)CN(c2cc(NCCO)c3c4c(onc24)-c2ccccc2C3=O)C1 (configuration not stated)	.	.
Fc1cccc(Nc2ncnc3onc(-c4ccc(Cl)cc4)c23)c1	18	/
Cc1nnc2n1NC(c1ccc(F)cc1)C(C(=O)Nc1ccc(Br)cc1F)S2 (configuration not stated)	.	.
Cc1c(C(=O)O)sc2ncnc(NCCc3ccco3)c12	.	/
CCC(C)(C)NC(=O)Cn1cnc(S(=O)(=O)N2CCC(C)CC2)c1	.	/
Cc1ccccc1N1CSC2=C(C#N)C(c3cccc(F)c3)CC(=O)N2C1 (configuration not stated)	.	8
O=C(c1cc(=O)c2cc(Cl)ccc2o1)N(Cc1ccc(F)cc1)C1CCS(=O)(=O)C1 (configuration not stated)	.	.
Cc1ccccc1N1C(N)=NC(N)=NC1(C)C	/	.
COc1ccc(C2CC(=O)Nc3nc(SCc4ccccc4)[nH]c(=O)c32)cc1Br (configuration not stated)	.	.
CCOCCCNc1ncc2c(n1)CC(c1ccco1)CC2=O (configuration not stated)	/	.
CC(=O)N1N=C(c2cc(C3CC3)nc3ccccc23)OC1c1ccccc1 (configuration not stated)	.	/
NC(C(=O)O)C1CCCCC1 (configuration not stated)	/	.
CCCC(=O)N1c2ccccc2C(=C2SC(C(=O)OC)=C(C(=O)OC)S2)C(=S)C1(C)C	.	.
CC(C)=C1C2C=CC1C1C(=O)N(c3ccc(F)cc3)C(=O)C21 (configuration not stated)	/	.
COc1ccc(C(=O)CSc2n[nH]c(-c3ccco3)n2)cc1C	.	.
O=C1c2ccccc2-c2onc3c(N4CCOCC4)cc(N4CCOCC4)c1c23	.	.
O=C(Nc1ccc(S(=O)(=O)Nc2nccs2)cc1)c1cnc2sccn2c1=O	/	.
CCOC(=O)c1cc(C#N)c(Oc2ccccc2)nc1C(F)(F)F	/	22
